From PubChem BioAssay (NCI)
About 83,000 compounds went through this panel and 20% of them were active in at least one assay; those are over-represented in the sample as a whole.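 Treatment: one concentration, 48 hours, 96-well format. Scoring: percent growth, with anything below 10 considered active.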 The source made the active and inactive calls.

Tests used:
Assay in all cases: NCI-60 one-dose screen, 48 h (100 = growth as untreated, 0 = no growth, -100 = all killed)
Details in all cases: 10 µM unless noted
[1] = test system: NCI-H23 lung
[2] = test system: NCI-H226 lung
[3] = test system: NCI-H322M lung
[4] = test system: HOP-62 NSCLC
[5] = test system: NCI-H460 lung
[6] = test system: HOP-92 NSCLC
[7] = test system: NCI-H522 lung
[8] = test system: A549/ATCC NSCLC
[9] = test system: 786-0 renal
[10] = test system: COLO 205 colon
[11] = test system: DU-145 prostate
[12] = test system: K-562 leukemia
[13] = test system: MALME-3M melanoma
[14] = test system: MDA-MB-231 breast
[15] = test system: RXF 393 renal
[16] = test system: SF-268 CNS
[17] = test system: SF-295 CNS
[18] = test system: SF-539 CNS
[19] = test system: UACC-257 melanoma
[20] = test system: M14 melanoma

Measured: growth

CC(=O)Nc1ccc2c(c1)c(NC(C)=O)nn2C(=O)Nc1ccc(Cc2ccccc2)cc1
active: [6] -42.8%
inactive: [1] 26.8% | [2] 62.7% | [3] 75.1% | [4] 44.3% | [5] 76.4% | [7] 76.3% | [8] 92.1% | [9] 67.9% | [10] 102% | [11] 83% | [12] 18.2% | [13] 86.5% | [14] 69.9% | [15] 92.6% | [16] 46.6% | [17] 54% | [18] 80.9% | [19] 87.2% | [20] 63%

CCN(CC)CC#CCOC(=O)[C@]1(C)CCC[C@@]2(C)[C@H]1CC(C=O)=C1C=C(C(C)C)CC[C@@H]12
inactive: [1] 60.2% | [2] 76% | [3] 94.5% | [4] 74.8% | [5] 64% | [6] 44.8% | [7] 53.3% | [8] 62.4% | [9] 58.3% | [10] 44.5% | [11] 90.1% | [12] 20.7% | [13] 82.3% | [14] 76% | [15] 61.2% | [16] 75.8% | [17] 71.8% | [18] 49.1% | [19] 85.4% | [20] 56.4%

COC1=CC(=O)C(OC)=C(OC)C1=O
inactive: [1] 90.5% | [2] 86.7% | [3] 94.2% | [4] 92.6% | [5] 96.6% | [6] 109% | [7] 100% | [8] 114% | [9] 93.4% | [10] 114% | [11] 106% | [12] 63.9% | [13] 92.1% | [14] 86% | [15] 111% | [16] 94.3% | [17] 99.3% | [18] 90.7% | [19] 107% | [20] 93.2%

CCOC(=S)SCc1ccc(Cl)cc1
inactive: [1] 111% | [2] 101% | [3] 102% | [4] 101% | [5] 110% | [6] 49.3% | [7] 87.2% | [8] 80.4% | [9] 98% | [10] 145% | [11] 106% | [12] 110% | [13] 107% | [14] 85.4% | [15] 87.6% | [16] 106% | [17] 89.4% | [18] 114% | [19] 100% | [20] 99.1%

CCCCCCNC(=O)Oc1ccc(/C(=C(\C)c2ccccc2)c2ccc(OCCN(CC)CC)cc2)cc1
active: [5] 7.03% | [10] -4.77% | [12] 2.08% | [19] -1.51% | [20] -40.1%
inactive: [1] 69.6% | [2] 82.6% | [3] 90% | [4] 83.2% | [6] 39.1% | [7] 47.8% | [8] 49.9% | [9] 44.7% | [11] 87.7% | [13] 33% | [14] 68.9% | [15] 32.7% | [16] 55.8% | [17] 83.1% | [18] 50%

C=CC[N+]1(CCO)CCN=C1CCCCCCCCCCCCC (stereo not given)
active: [1] -86.7% | [2] 3.45% | [4] -90.5% | [5] -85.8% | [6] -18.3% | [7] -82.6% | [8] 0.535% | [9] -97.1% | [10] -91.4% | [11] -90.4% | [12] -53.9% | [13] -61.9% | [14] -70.1% | [15] -55.3% | [16] -60.6% | [18] -96.6% | [19] -80.3% | [20] -86.2%
inactive: [3] 73.9% | [17] 47.5%

O=S(=O)(Nc1ccc(Cl)cc1Cl)c1ccc(-c2cnc(C3CC3)o2)cc1
inactive: [1] 28.2% | [2] 59% | [3] 36.5% | [4] 31.5% | [5] 12.7% | [6] 51.2% | [8] 26.5% | [9] 41.4% | [12] 10.9% | [13] 37.7% | [14] 44.2% | [16] 53.6% | [19] 55.4% | [20] 10.8%
active: [7] -1.33% | [10] 4.78% | [11] 8.88% | [15] -10.7% | [17] 1.37% | [18] -13.5%

CCCCOc1ccc(NC(=O)n2nc(NC(C)=O)c3cc(NC(C)=O)ccc32)cc1
inactive: [1] 101% | [2] 99% | [3] 99.4% | [4] 108% | [5] 102% | [6] 93% | [7] 91.7% | [8] 102% | [9] 93.2% | [10] 121% | [11] 94.6% | [12] 33.7% | [13] 93.3% | [14] 105% | [15] 95.6% | [16] 127% | [17] 84% | [18] 95% | [19] 112% | [20] 95.2%
